Assay in all cases: HT-SELEX; high values mean tight binding
Holding throughout (settings): protein: recombinant; vector His6-GST; dsDNA, one strand shown

Assay [1] has as its target T1, SALL4 ZFC4 WT (HT-SELEX) (Mus musculus, UniProt Q8BX22 870-940).
T1 sequence: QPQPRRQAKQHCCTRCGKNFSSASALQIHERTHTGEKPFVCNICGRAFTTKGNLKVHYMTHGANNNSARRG
The gist of the method:
(§1)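 Binding signal is defined as the fold change of each canonical k-mer's read fraction versus the initial random library. Selections used 1 µg of purified recombinant mouse SALL4 zinc finger cluster 4 (residues 870–940) with library DNA (1.5 µg first cycle, 200 ng later) in 100 µl of 10 mM Tris–HCl pH 7.5, 50 mM NaCl, poly(dI-dC) and DTT, for 10 min at room temperature, followed by Ni2+ bead capture, washing and PCR. Up to 6 such cycles were run in triplicate before MiSeq sequencing and 6-mer scanning.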

Assay [2] concerns the target T2, SALL4 ZFC4 R900W (HT-SELEX) (Mus musculus, UniProt Q8BX22 870-940, R900W).
T2 sequence: T1 sequence with R31W
The gist of the method: as §1

The target of assay [3] is T3, SALL4 ZFC4 G921D (HT-SELEX) (Mus musculus, UniProt Q8BX22 870-940, G921D).
T3 sequence: T1 sequence with G52D
The method in brief:
as §1

Positions count from the first letter of the chain named.

As to AGAACA, the binding signal came out at 1.26 ± 0.0155 fold-change vs cycle 0 in assay [1], 1.39 ± 0.0297 fold-change vs cycle 0 in assay [2] and 1.34 ± 0.0563 fold-change vs cycle 0 in assay [3].
Regarding CTCGTA, the binding signal worked out at 0.764 ± 0.033 fold-change vs cycle 0 in assay [1], 0.867 ± 0.0258 fold-change vs cycle 0 in assay [2] and 0.901 ± 0.00732 fold-change vs cycle 0 in assay [3].
With ACTCTA, the binding signal is 1.37 ± 0.0421 fold-change vs cycle 0 in assay [1], 1.48 ± 0.0703 fold-change vs cycle 0 in assay [2] and 1.43 ± 0.113 fold-change vs cycle 0 in assay [3].
In the case of AGCTTC, the binding signal in assay [1] is 0.709 ± 0.0328 fold-change vs cycle 0; in assay [2] it was 0.839 ± 0.0164 fold-change vs cycle 0; in assay [3], 0.895 ± 0.0229 fold-change vs cycle 0.
As to AGGCAT, the binding signal in assay [1] amounted to 0.627 ± 0.0329 fold-change vs cycle 0; in assay [2], 0.715 ± 0.0142 fold-change vs cycle 0; in assay [3] it was 0.816 ± 0.0443 fold-change vs cycle 0.
The like results for GAAACA were, in that order, 1.23 ± 0.0252 fold-change vs cycle 0, 1.33 ± 0.0252 fold-change vs cycle 0 and 1.29 ± 0.046 fold-change vs cycle 0.
As for CAGTTC, the binding signal was determined as 0.794 ± 0.00773 fold-change vs cycle 0 in assay [1], 0.912 ± 0.0408 fold-change vs cycle 0 in assay [2] and 0.935 ± 0.0458 fold-change vs cycle 0 in assay [3].
The like results for CTTAAC were, in that order, 1.38 ± 0.0537 fold-change vs cycle 0, 1.58 ± 0.0426 fold-change vs cycle 0 and 1.42 ± 0.0747 fold-change vs cycle 0.
For AACTCC, the figures for the binding signal in assay [1], in assay [2] and in assay [3] were 0.917 ± 0.0119 fold-change vs cycle 0, 1.02 ± 0.0156 fold-change vs cycle 0 and 1.06 ± 0.0177 fold-change vs cycle 0, respectively.
Consider AAGGCT, for which the figures for the binding signal in assay [1], in assay [2] and in assay [3] were 0.61 ± 0.0387 fold-change vs cycle 0, 0.726 ± 0.0643 fold-change vs cycle 0 and 0.8372 ± 0.00507 fold-change vs cycle 0, respectively.
Take CTCAAC: the binding signal stood at 0.775 ± 0.0132 fold-change vs cycle 0 in assay [1], 0.9089 ± 0.00888 fold-change vs cycle 0 in assay [2] and 0.928 ± 0.0107 fold-change vs cycle 0 in assay [3].
As for ATCACA, the binding signal in assay [1] came out at 1.39 ± 0.0936 fold-change vs cycle 0; in assay [2], 1.48 ± 0.0843 fold-change vs cycle 0; in assay [3], 1.43 ± 0.11 fold-change vs cycle 0.
The like results for AAAGAC were, in that order, 1.11 ± 0.0498 fold-change vs cycle 0, 1.29 ± 0.0526 fold-change vs cycle 0 and 1.26 ± 0.0352 fold-change vs cycle 0.
With ATTCCG, the binding signal amounted to 0.646 ± 0.0192 fold-change vs cycle 0 in assay [1], 0.697 ± 0.0273 fold-change vs cycle 0 in assay [2] and 0.798 ± 0.0236 fold-change vs cycle 0 in assay [3].
As for ACCCAG, the figures for the binding signal in assay [1], in assay [2] and in assay [3] were 0.455 ± 0.0148 fold-change vs cycle 0, 0.526 ± 0.0133 fold-change vs cycle 0 and 0.628 ± 0.0574 fold-change vs cycle 0, respectively.
For GACTTA, in that order: 1.27 ± 0.0397 fold-change vs cycle 0, 1.4 ± 0.0678 fold-change vs cycle 0 and 1.33 ± 0.102 fold-change vs cycle 0.
ACGCAA: the binding signal stood at 0.452 ± 0.0105 fold-change vs cycle 0 in assay [1], 0.521 ± 0.02 fold-change vs cycle 0 in assay [2] and 0.635 ± 0.0427 fold-change vs cycle 0 in assay [3].
As to GATATC, the figures for the binding signal in assay [1], in assay [2] and in assay [3] were 1.46 ± 0.0542 fold-change vs cycle 0, 1.45 ± 0.075 fold-change vs cycle 0 and 1.39 ± 0.0375 fold-change vs cycle 0, respectively.
For CCATTC, the binding signal in assay [1] came to 0.803 ± 0.0377 fold-change vs cycle 0; in assay [2], 0.923 ± 0.0207 fold-change vs cycle 0; in assay [3], 0.938 ± 0.0225 fold-change vs cycle 0.
Take ATATCC: the binding signal was 1.52 ± 0.0519 fold-change vs cycle 0 in assay [1], 1.43 ± 0.0827 fold-change vs cycle 0 in assay [2] and 1.37 ± 0.0764 fold-change vs cycle 0 in assay [3].
Regarding ACAGTC, the results for the binding signal in assay [1], in assay [2] and in assay [3] were 0.718 ± 0.0285 fold-change vs cycle 0, 0.8733 ± 0.00718 fold-change vs cycle 0 and 0.889 ± 0.0202 fold-change vs cycle 0, respectively.
AAAAGA: the binding signal is 1.8 ± 0.0481 fold-change vs cycle 0 in assay [1], 1.94 ± 0.106 fold-change vs cycle 0 in assay [2] and 1.7 ± 0.125 fold-change vs cycle 0 in assay [3].
For CAATGC, in that order: 0.595 ± 0.019 fold-change vs cycle 0, 0.673 ± 0.0218 fold-change vs cycle 0 and 0.807 ± 0.0224 fold-change vs cycle 0.
Consider ACTCCC, for which the values for the binding signal in assay [1], in assay [2] and in assay [3] were 0.553 ± 0.0252 fold-change vs cycle 0, 0.612 ± 0.0294 fold-change vs cycle 0 and 0.716 ± 0.0322 fold-change vs cycle 0, respectively.
Take AGACTA: the binding signal in assay [1] came out at 1.31 ± 0.0607 fold-change vs cycle 0; in assay [2], 1.47 ± 0.0959 fold-change vs cycle 0; in assay [3] it was 1.41 ± 0.0994 fold-change vs cycle 0.
For CATGTC, in that order: 0.763 ± 0.0529 fold-change vs cycle 0, 0.908 ± 0.0423 fold-change vs cycle 0 and 0.939 ± 0.0158 fold-change vs cycle 0.
Regarding GCTGAC, the binding signal in assay [1] amounted to 0.325 ± 0.00641 fold-change vs cycle 0; in assay [2], 0.408 ± 0.0215 fold-change vs cycle 0; in assay [3], 0.526 ± 0.0825 fold-change vs cycle 0.
As to AAGACT, the binding signal in assay [1] worked out at 1.29 ± 0.0445 fold-change vs cycle 0; in assay [2], 1.49 ± 0.0431 fold-change vs cycle 0; in assay [3], 1.4 ± 0.0897 fold-change vs cycle 0.
For the sequence CCATGG, the binding signal amounted to 0.445 ± 0.023 fold-change vs cycle 0 in assay [1], 0.524 ± 0.00825 fold-change vs cycle 0 in assay [2] and 0.622 ± 0.0615 fold-change vs cycle 0 in assay [3].
Consider AGATTC, for which the binding signal in assay [1] was determined as 1.34 ± 0.0579 fold-change vs cycle 0; in assay [2], 1.42 ± 0.0466 fold-change vs cycle 0; in assay [3], 1.39 ± 0.0922 fold-change vs cycle 0.

For the origin of these results see publication PMC9838217, “Structure of SALL4 zinc finger domain reveals link between AT-rich DNA binding and Okihiro syndrome”.
